# The panel holds about 83,000 compounds, 20% with a hit somewhere; the sample as a whole holds those more often.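 Results are percent growth after 48 hours of single-concentration exposure. 100 means growth as in untreated cells, lower positive values show inhibition; negative values down to -100 show cell death.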 Unmarked numbers belong to inactive results. Calls of active or inactive are those of the source. How the source made its calls: active means growth percent below 10; inactive means the rest.
# How the values were obtained:
# Experiment in all cases: NCI-60 one-dose screen, 48 h (100 = growth as untreated, 0 = no growth, -100 = all killed)
# SK-MEL-2 melanoma = conditions: 10 µM unless noted
# EKVX NSCLC = conditions: 10 µM unless noted
# SN12C renal = conditions: 10 µM unless noted
# UO-31 renal = conditions: 10 µM unless noted
# TK-10 renal = conditions: 10 µM unless noted
# ACHN renal = conditions: 10 µM unless noted
# CAKI-1 renal = conditions: 10 µM
# A498 renal = conditions: 10 µM unless noted
# CCRF-CEM leukemia = conditions: 10 µM unless noted
# MOLT-4 leukemia = conditions: 10 µM unless noted
# SR leukemia = conditions: 10 µM unless noted
# RPMI-8226 leukemia = conditions: 10 µM unless noted
# OVCAR-8 ovarian = conditions: 10 µM unless noted
# OVCAR-5 ovarian = conditions: 10 µM unless noted
# OVCAR-4 ovarian = conditions: 10 µM unless noted
# SK-OV-3 ovarian = conditions: 10 µM unless noted
# IGROV1 ovarian = conditions: 10 µM unless noted
# OVCAR-3 ovarian = conditions: 10 µM unless noted
# HS 578T breast = conditions: 10 µM unless noted
# NCI/ADR-RES ovarian = conditions: 10 µM unless noted
Compound,growth (SK-MEL-2 melanoma),growth (EKVX NSCLC) [%],growth (SN12C renal),growth (UO-31 renal),growth (TK-10 renal) [%],growth (ACHN renal),growth (CAKI-1 renal),growth (A498 renal),growth (CCRF-CEM leukemia),growth (MOLT-4 leukemia),growth (SR leukemia),growth (RPMI-8226 leukemia),growth (OVCAR-8 ovarian),growth (OVCAR-5 ovarian) [%],growth (OVCAR-4 ovarian),growth (SK-OV-3 ovarian),growth (IGROV1 ovarian),growth (OVCAR-3 ovarian),growth (HS 578T breast),growth (NCI/ADR-RES ovarian)
CCCCCCCCNC(=O)c1ccc(Cn2c(CCCC)nc3c(N)nc4ccccc4c32)cc1,95.4%,62.8,-77.3% (active),11.8%,78.8,26.6%,-1.97% (active),68%,-1.62% (active),-7.07% (active),8.69% (active),-38% (active),-10.9% (active),75.5,-54.3% (active),76.1%,-37.8% (active),69.5%,87.4%,-62.2% (active)
O=C(NCCCNc1cc(-c2cn(-c3ccccc3)nc2-c2cccc(O)c2)ccn1)Nc1cccc(C(F)(F)F)c1,58.1%,45.7,56.5%,23.8%,88.3,47.6%,36.9%,18.3%,29.2%,11.6%,30.2%,4.35% (active),56.1%,56,38.9%,57.5%,44.2%,49.6%,7.27% (active),48.1%
COc1ccc(-c2nnc(SCc3ccc(O)c4ncccc34)n2-c2ccccc2)cc1,33.8%,23.6,24.3%,-12.2% (active),38.4,4.43% (active),11.5%,35.3%,10.7%,17.2%,34.3%,10.9%,16.1%,53.3,13.6%,12.5%,10%,8.67% (active),22.1%,4.3% (active)
NC(=O)c1c(NC(=O)c2cccc(C(F)(F)F)c2F)sc2c1CCC(=O)C2,102%,40.8,27.2%,-7.62% (active),29.8,6.7% (active),-8.99% (active),70.9%,11.7%,13.5%,18.7%,-5.06% (active),18.3%,15.6,6.91% (active),77.2%,23.7%,11.6%,33.9%,11%
NS(=O)(=O)c1ccc(-n2cc(CC=O)nn2)cc1,109%,99.2,106%,87.7%,98.5,107%,92.2%,96%,110%,103%,101%,109%,106%,104,101%,112%,102%,109%,104%,104%
COc1cc2cc(Oc3ccc(NC(=O)Nc4cc(C(F)(F)F)cc(C(F)(F)F)c4)cc3)c(C)nc2cc1OCCN(C)C,113%,106,100%,89.5%,109,107%,93.4%,113%,110%,107%,121%,113%,113%,109,104%,113%,104%,120%,101%,109%
Oc1ccc(CSc2nnc(-c3ccc(Br)cc3)n2-c2ccccc2)c2cccnc12,39.4%,43.1,35%,8.19% (active),36.5,27%,36.7%,63.8%,22.9%,32.3%,37.7%,13.7%,23.4%,54.4,35.7%,23.3%,18.9%,41.5%,13%,–
COc1cc(/C=C/C(=O)c2ccc(NC(=O)CSc3nnc(-c4ccc5nc(-c6ccccc6)[nH]c5c4)o3)cc2)cc(OC)c1OC,105%,99,90.8%,89.4%,137,101%,105%,84.4%,37.5%,65%,36.8%,30.7%,97.1%,102,99.5%,116%,97.2%,72.1%,85.5%,100%
COCCC[C@H]1O[C@@](O)([C@H](C)[C@@H]2CC(OC)C(O)/C=C(C)/C=C(C)/C=C(\C)C(OC3O[C@@H](C)[C@H](O)C(O)[C@@H]3O)C(C)/C=C(C)/C=C(OC)/C=C(\C)C(=O)O2)C(OC)C(O)[C@]1(C)O[C@H]1C[C@@H](O)[C@H](O[C@H]2C[C@](C)(O)[C@H](O)C(C)O2)C(C)O1 (stereo not given in full),50.6%,21.6,68.3%,25.7%,49.9,67.7%,73.8%,56%,53.9%,47.8%,113%,27.5%,41.9%,78.9,19.7%,61%,88.1%,74.9%,86.1%,67.3%
O=C(Nc1ccc(F)cc1)c1cc(-c2ccc(F)cc2F)ccc1O,-8.37% (active),30.5,3.57% (active),-8.25% (active),13.1,9.87% (active),-0.83% (active),-28.7% (active),17.8%,13.9%,26.2%,-11.7% (active),7.54% (active),69.4,11.2%,-8.88% (active),14.7%,6.06% (active),6.19% (active),5.27% (active)
O=C(NCCCNc1cc(-c2cn(-c3ccccc3)nc2-c2cccc(O)c2)ccn1)Nc1ccc(F)cc1,-4.51% (active),33.8,31.1%,6.93% (active),65,24.8%,12.8%,-6.39% (active),11%,4.57% (active),17.4%,-31.1% (active),21.2%,37.8,30.9%,31.5%,19.2%,28.4%,-21.4% (active),20.9%
O=C(O)c1ccc(-n2cc(CNc3ccc(Cl)cc3)c(-c3ccc(F)cc3)n2)cc1,99.1%,81.1,99%,80.5%,119,78.9%,83.8%,88.6%,91.8%,85.4%,121%,80.2%,92.4%,106,101%,110%,102%,105%,100%,102%
Clc1ccc(-c2nc3ccc(/C(=N\N=C\c4ccccc4)c4ccccc4)cc3[nH]2)cc1,96.1%,93.4,93.4%,83.3%,95.9,92.1%,77.2%,65.7%,71%,59.3%,72.9%,54.6%,85.6%,85.6,77.8%,90.7%,104%,–,99.9%,–
O=C1[C@H]2Cc3c([nH]c4ccccc34)[C@@H](c3c(Cl)cccc3Cl)N2C(=O)CN1C1CCN(Cc2ccccc2)CC1,114%,96.2,73.3%,75.9%,46.2,93%,67.6%,102%,21.7%,20%,32.7%,60.3%,74.5%,107,83.9%,115%,70.3%,109%,87.6%,92.8%
COc1ccc(/C=N/Nc2nc(Nc3ccccc3)nc(Nc3ccc(S(N)(=O)=O)cc3)n2)cc1,68.9%,88.5,80.2%,77.9%,107,75.2%,76%,61.7%,45.9%,44.5%,48.5%,47.7%,67.6%,85.6,66.2%,105%,58.7%,–,58.3%,96.3%
COc1ccc(-c2nc(SCC(C)C)nc(N/N=C\c3cccc([N+](=O)[O-])c3)c2C#N)cc1,86.2%,47.7,43.3%,-36.4% (active),91.4,8.66% (active),31.8%,47.6%,80.9%,75.1%,43.5%,66.9%,25.5%,71.5,38.7%,74%,31.4%,–,43%,51.5%
